Screening results from PubChem BioAssay.
Most compounds without a hit are left out; they make up all but 0.65% or so of the library.
BJeLR lethal = BJeLR cell viability loss; BJeLR (HRASV12) viability, CellTiter-Glo ATP luminescence, 48 h; inhibition, % (concentration not given with the values); hit rate 0.17% among 300,000; in the data active = inhibition above about 50%
Sa RN4220 lethal = S. aureus RN4220 growth inhibition. inhibition, % (test concentration not listed). hit rate 0.33% among 330,000. OD600, 16 h; in the data active = inhibition above about 85%;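 also: plate controls were untreated cells for no effect and reference antibiotic for full effect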
ugtP null kill = kills S. aureus RN4220 lacking UgtP | growth inhibition, % (concentration not given with the values) | hit rate 0.54% among 330,000 | S. aureus RN4220 ugtP deletion, OD600 growth, 16 h; in the data active = growth inhibition above about 68%;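 also: plate controls were untreated wells for no effect and antibiotic for full effect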
Active calls of the source: *.

Screening COc1ccc(Cn2c(/C=C/c3ccccc3)nc3ccccc32)cc1 returned BJeLR lethal 1, Sa RN4220 lethal -11 and ugtP null kill -29.
`COc1ccccc1-c1sc2ccccc2c1-c1ccc2c(c1)OCO2` gave BJeLR lethal -11.
For O=C(CSc1nc2ccccc2[nH]1)Nc1nc(-c2cccc(Br)c2)cs1 the results were BJeLR lethal -3, Sa RN4220 lethal 99* and ugtP null kill 99*.
Screening CN(CC(=O)Nc1ccccc1Cl)C(=O)CSc1nnc(N)s1 returned BJeLR lethal -6, Sa RN4220 lethal 2 and ugtP null kill 4.
Cc1ccc(C(=O)c2c(C)oc3c2C(=O)C(=O)c2ccccc2-3)cc1 was read as BJeLR lethal -5, Sa RN4220 lethal 109* and ugtP null kill 93*.
`O=C(/C=C/c1ccc(Cl)cc1)c1ccc([N+](=O)[O-])o1` gave BJeLR lethal 40.
For CO[C@@]1(NC(=O)C2SC(=C(C(N)=O)C(=O)O)S2)C(=O)N2C(C(=O)O)=C(CSc3nnnn3C)CSC21 (stereo not given in full) the results were Sa RN4220 lethal 100* and ugtP null kill 100*.
Screening Cc1ccccc1C(=O)Oc1cccc(Nc2ncnc3ccccc23)c1 returned BJeLR lethal 9, Sa RN4220 lethal -11 and ugtP null kill -11.
For CCc1c(C)c(C#N)c2nc3ccccc3n2c1-n1nc(C)cc1C the results were BJeLR lethal 14, Sa RN4220 lethal 2 and ugtP null kill 4.
Cc1ccc(NC(=S)N/N=C/c2c(Cl)cccc2Cl)c(C)c1 was read as BJeLR lethal 53*.
Screening Cc1cccnc1Nc1nc(-c2ccccc2)cs1 returned BJeLR lethal 11, Sa RN4220 lethal -2 and ugtP null kill 25.
Screening COc1ccc(-c2cc(C(=O)N(C)CC(=O)Nc3ccccc3Br)c3ccccc3n2)cc1OC returned BJeLR lethal 10, Sa RN4220 lethal 5 and ugtP null kill 15.
Screening O=C(Nc1ccc(Cl)c(Cl)c1)c1ccc(Cl)c(Cl)c1 returned BJeLR lethal 0.
For Clc1ccc(-c2cc3ccccc3nc2N2CCCC2)cc1 the results were BJeLR lethal 8, Sa RN4220 lethal -3 and ugtP null kill 72.
For O=C(Nc1nc(-c2ccccc2)cs1)c1cccs1 the results were BJeLR lethal 4, Sa RN4220 lethal 29 and ugtP null kill 20.
For O=S(=O)(c1cccc(Br)c1)N1CCN(c2ncnc3scc(-c4ccccc4)c23)CC1 the results were Sa RN4220 lethal 98* and ugtP null kill 99*.
Cc1nn(C)c(C(=O)Sc2ccccc2)c1[N+](=O)[O-] was read as BJeLR lethal -1, Sa RN4220 lethal -2 and ugtP null kill 8.
CCN(C(=O)c1cnc(OC)cc1C(F)(F)F)c1ccc(Cl)cc1 was read as BJeLR lethal -7, Sa RN4220 lethal -5 and ugtP null kill -13.
For C[C@@H]1C=CC(=O)O[C@@H]1c1ccc(Cl)cc1 the results were BJeLR lethal 77*.
For O=C(NC(=S)Nc1ccc(Oc2ccc(Cl)cc2)cc1)c1ccccc1 the results were BJeLR lethal 6, Sa RN4220 lethal -15 and ugtP null kill 86*.
COCc1nnc(NC(=O)c2ccc(S(=O)(=O)N3CCCc4ccccc43)cc2)o1 was read as BJeLR lethal -7, Sa RN4220 lethal 29 and ugtP null kill 9.
Screening O=c1[nH]c(NCCO)nc2c1C1(CCCC1)Cc1ccccc1-2 returned BJeLR lethal 6, Sa RN4220 lethal -3 and ugtP null kill -9.
For CCC(=O)/C=C1/Sc2ccccc2N1CC the results were BJeLR lethal -11, Sa RN4220 lethal 3 and ugtP null kill -9.
For CN(C)c1nc(-c2ccccn2)nnc1-c1ccccc1 the results were BJeLR lethal 82*, Sa RN4220 lethal 13 and ugtP null kill 3.
For CC1CN(S(=O)(=O)c2ccc(C(=O)Nc3nnc(-c4ccc5c(c4)CCCC5)o3)cc2)CC(C)O1 (stereo not given) the results were BJeLR lethal 25, Sa RN4220 lethal 99* and ugtP null kill 99*.
For O=c1[nH]c2ccc(NS(=O)(=O)c3ccc4ccccc4c3)cc2[nH]1 the results were BJeLR lethal -4, Sa RN4220 lethal 3 and ugtP null kill 6.
CCOc1ccc(C=NNC(=O)c2c(C)n(C)c3ccc(OC)cc23)cc1 was read as Sa RN4220 lethal 1 and ugtP null kill 14.
Screening Cc1ccc(C2(c3noc(CN(C)CC4COCCO4)n3)CCCC2)cc1 (stereo not given) returned BJeLR lethal -13, Sa RN4220 lethal 6 and ugtP null kill 5.
`Cc1c(Cl)cnn1CC(=O)NC1C(=O)N2C(C(=O)O)=C(CSc3nnnn3C)CSC12` (stereo not given) gave BJeLR lethal -1, Sa RN4220 lethal 100* and ugtP null kill 100*.
For O=C(CCC(=O)Nc1ccccc1Cl)NNC(=O)c1ccco1 the results were BJeLR lethal 3, Sa RN4220 lethal 3 and ugtP null kill 2.
Screening O=c1oc2cc(Oc3ccc(C(F)(F)F)cc3[N+](=O)[O-])ccc2c2c1CCC2 returned BJeLR lethal -9, Sa RN4220 lethal 7 and ugtP null kill 7.
COc1cc(C(=O)NNC(=S)NC(=O)c2ccc3c(c2)OCO3)cc(OC)c1OC was read as BJeLR lethal 4, Sa RN4220 lethal 12 and ugtP null kill -7.
Screening C=CCc1cc(C=O)cc(OCC)c1OCc1ccc(Cl)cc1 returned BJeLR lethal -8, Sa RN4220 lethal -17 and ugtP null kill 99*.
For O=[N+]([O-])c1ccc(/C=N/Nc2ccnc3cc(Cl)ccc23)o1 the results were BJeLR lethal 5.
O=C(Nc1ccc(OC(F)(F)F)cc1)Nc1cccc([N+](=O)[O-])c1 was read as BJeLR lethal 3, Sa RN4220 lethal 100* and ugtP null kill 100*.
For O=P1(NC2CCCC2)OCC2(CO1)COP(=O)(NC1CCCC1)OC2 (stereo not given) the results were Sa RN4220 lethal 7 and ugtP null kill 7.
Screening NCCCCc1ccc2ccc3cccc4ccc1c2c34 returned Sa RN4220 lethal 101* and ugtP null kill 100*.
`Cc1nn(C)cc1C=NNC(=O)c1ccc(Cn2cc(Cl)cn2)cc1` gave Sa RN4220 lethal 0 and ugtP null kill 8.
For CN1CCN(S(=O)(=O)c2ccc(NC(=S)NC(=O)c3ccccc3)cc2)CC1 the results were BJeLR lethal 1, Sa RN4220 lethal -2 and ugtP null kill 46.
CSC1=NC(C(Cl)(Cl)Cl)N=C(c2ccc(C)cc2)N1 (stereo not given) was read as BJeLR lethal 56*, Sa RN4220 lethal 3 and ugtP null kill 3.
